Assay outcomes: PubChem, National Center for Advancing Translational Sciences (NCATS)
HepG2 tox-1 = counter-screen for TGF-b inhibitors: cytotoxicity in HepG2 cells. HepG2 CAGA-GFP viability, ATP luminescence, 18 h. Potency, µM (titrated, usually from 46.1 µM), inactives show at the highest dose activity change, negative = cytotoxicity, most hits filed as cytotoxic. hit rate 0.76% among 410,000
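CellTiter-Glo luminescence gave cytotoxicity after 18 hours at 37 degrees C. The cells were HepG2 CAGA-GFP in 1% FBS DMEM, stimulated with 500 pg/mL TGF-beta after compound addition. %Activity was normalised to no-cell wells (complete cell-killing) and DMSO (no toxicity), and curves were fitted and classified.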
S2 tox = viability counter-screen for ATXN expression inhibitors; S2 cells (HEK-293 line with an ATXN2-luciferase reporter) viability, CellTiter-Fluor protease fluorescence, 24 h; hit rate 0.49% among 400,000; Potency, µM (doses to about 56.7 µM), most hits filed as cytotoxic; also: nearly all actives have a fitted effect of over 40% in size
DT40 TDP1 no CPT = qHTS for Inhibitors of human tyrosyl-DNA phosphodiesterase 1 (TDP1): qHTS in cells in absence of CPT; DT40 Tdp1-/- hTDP1 cells, no CPT, ATP luminescence, 48 h; AID 686978, 2013; Potency, µM (doses to about 46.2 µM), without a hit: top-dose activity change, negative = growth inhibition, hits mostly inhibitors; hit rate 15% among 420,000; also: % is scaled to controls: 0 for no effect and ±100 for the full control effect; nearly all actives have a fitted effect of over 55% in size
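Luminescent ATP content (CellTiter-Glo) served as the growth readout. Knockout chicken DT40 cells expressing human TDP1 were exposed to compounds without camptothecin for a minimum 48 hr at 37 °C.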
TDP1 cell CPT = DT40-hTDP1 cell growth loss with CPT; chicken DT40 Tdp1-/-;hTDP1 cells + 20 nM CPT, ATP luminescence, 48 h; Potency, µM (titrated, usually from 46.2 µM), without a hit: at the top dose activity change, negative = growth inhibition, most hits filed as inhibitors; hit rate 12% among 420,000; also: % is scaled to controls: 0 for no effect and ±100 for the full control effect; nearly all actives have a fitted effect of over 55% in size
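Chicken DT40 Tdp1-/- cells stably complemented with human TDP1 were seeded at 400 cells/well in medium containing 20 nM camptothecin, exposed to pin-transferred compounds, and grown at 37 °C for at least 48 hr. Viability was read as ATP luminescence.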
TGFb inhibitor = TGF-b pathway inhibition; hit rate 1.2% among 410,000; HepG2 CAGA-GFP TGF-b/SMAD3 reporter, GFP fluorescence, 18 h; TGF-beta stimulated, 500 pg/mL final; AID 588855; Potency, µM (highest dose often 46.1 µM), for the others: at the top dose activity, negative = inhibition, actives largely listed as inhibitors; also: % is scaled to controls: 0 for no effect and ±100 for the full control effect; nearly all actives have a fitted effect of over 65% in size
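Using HEPG2 CAGA-GFP reporter cells at 1000 cells/well, we pinned test compounds, stimulated with recombinant TGF-beta (500 pg/mL final) and measured total well GFP after 18 h.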
ATXN2 expr inh = inhibitors of ATXN2 expression | HEK-293 ATXN2-luciferase reporter, luminescence, 24 h | Potency, µM (top dose mostly 57 µM), without a hit: top-dose activity change, negative = inhibition, usual class: inhibitors | hit rate 0.72% among 360,000 | AID 1745845; also: % is scaled to controls: 0 for no effect and ±100 for the full control effect; nearly all actives have a fitted effect of over 55% in size
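qHTS (up to 57 uM final) was run with 24 h compound exposure of reporter cells at 37 °C. Each well was multiplexed: SteadyGlo luminescence measured ATXN2-luciferase expression after a fluorogenic Gly-Phe-AFC viability readout (25 uM final).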
TGFb confirm = confirmation of TGF-b signaling inhibitors in HepG2 reporter cells. hit rate 63% among 1,600. HepG2 CAGA-GFP TGF-b reporter, GFP fluorescence, 18 h; cells stimulated with TGF-beta, 500 pg/mL. shares compounds with TGFb inhibitor. Potency, µM (top dose mostly 46.1 µM), for inactives: at the highest dose activity, negative = inhibition, actives largely listed as inhibitors. AID 720534; also: % is scaled to controls: 0 for no effect and ±100 for the full control effect; nearly all actives have a fitted effect of over 65% in size
HepG2 tox-2 = HepG2 cytotoxicity, TGF-b inhibitor counterscreen; shares compounds with TGFb inhibitor; HepG2 CAGA-GFP viability, ATP luminescence, 18 h; cells stimulated with TGF-beta, 500 pg/mL; Potency, µM (series often up to 46.1 µM), for the others: top-dose activity, negative = cytotoxicity, actives largely listed as inhibitors; hit rate 27% among 1,600; also: % is scaled to controls: 0 for no effect and ±100 for the full control effect; nearly all actives have a fitted effect of over 70% in size
CCL64 TGFb inh = blocks TGF-b signaling in CCL64 reporter cells; shares compounds with TGFb inhibitor; Potency, µM (doses to about 46.1 µM), inactives show at the highest dose activity, negative = inhibition, hits mostly inhibitors; hit rate 41% among 1,600; CCL64 CAGA-GFP reporter, TGF-b stimulated, GFP fluorescence, 18 h; also: nearly all actives have a fitted effect of over 65% in size
COP TGFb inh = TGF-b inhibition validated with COP promoter. Potency, µM (series often up to 46.1 µM), inactives show at the top dose activity, negative = inhibition, most hits filed as inhibitors. shares compounds with TGFb inhibitor. hit rate 3% among 1,600. HepG2 COP-GFP TGF-b reporter, GFP fluorescence, 18 h; cells stimulated by added recombinant TGF-beta; also: nearly all actives have a fitted effect of over 70% in size
The depositor's hits bear a star; ! = not active in a repeat; [ ] = remark or other dose. Sampled rows, rich in hits. Any-hit rate of the full collection: about 17%. Calls follow the shape of the dose curve; as a rule, active = well fitted curve in the direction sought with a large enough effect; inconclusive = small, poorly fitted or top-dose-only effect, or another doubt; inactive = no such curve, though single readings can be large; an effect the other way counts as inactive or inconclusive. Potency is read from the fitted curve at half-maximal effect.

What do the screens show for `Cc1nnc(SCC(=O)NC23CC4CC(CC(C4)C2)C3)s1`?
HepG2 tox-1: -9%; S2 tox: inconclusive; DT40 TDP1 no CPT: -10%; TDP1 cell CPT: -21%; TGFb inhibitor: 0%; ATXN2 expr inh: 7%

What do the screens show for `CCC1Oc2ccccc2N(CC(=O)NC2CCCCC2C)C1=O` (centres undefined)?
HepG2 tox-1: 3%; S2 tox: inactive; DT40 TDP1 no CPT: 0%; TDP1 cell CPT: -28%; TGFb inhibitor: 2%; ATXN2 expr inh: 3%

What do the screens show for `COc1cc(C2c3c(-c4cc(C)ccc4O)n[nH]c3C(=O)N2Cc2cccnc2)cc(OC)c1OC` (centres undefined)?
HepG2 tox-1: -22%; S2 tox: inactive; DT40 TDP1 no CPT: -11%; TDP1 cell CPT: 7%; TGFb inhibitor: -12%; ATXN2 expr inh: 1%

Results for COc1cc2c(c(Br)c1N)-c1cc(Br)c(N)cc1C2=O ?
HepG2 tox-1: -46%; S2 tox: inactive; DT40 TDP1 no CPT: -10%; TDP1 cell CPT: -4%; TGFb inhibitor: inconclusive; TGFb confirm: 0.58µM*; HepG2 tox-2: 0.58µM*; CCL64 TGFb inh: -4%; COP TGFb inh: 68%

Results for O=C(c1ccc(Cl)c(Cl)c1)N1CCC(=O)N(C(COCc2ccc(Cl)cc2)Cc2ccccc2)CC1 (centres undefined) ?
HepG2 tox-1: -28%; S2 tox: inconclusive; DT40 TDP1 no CPT: 16µM*; TDP1 cell CPT: inconclusive; TGFb inhibitor: 10µM*; ATXN2 expr inh: inconclusive; TGFb confirm: 21µM*; HepG2 tox-2: inconclusive; CCL64 TGFb inh: inconclusive; COP TGFb inh: 18%

Results for O=C(Nc1ccc(N2CCN(C(=O)c3ccc(Cl)cc3)CC2)cc1)c1ccc([N+](=O)[O-])o1 ?
HepG2 tox-1: 13µM*; S2 tox: inconclusive; DT40 TDP1 no CPT: 1.2µM*; TDP1 cell CPT: 2.9µM*; TGFb inhibitor: 7.1µM*; ATXN2 expr inh: -8%[11.3 µM]; TGFb confirm: 6.5µM*; HepG2 tox-2: 16µM*; CCL64 TGFb inh: inconclusive; COP TGFb inh: inconclusive
